This is part of a sample that, as a whole, favours compounds with a hit. Of some 79,000 tested, about 15% had one in any assay. A number with no mark means an inactive call. Activity calls are given as the source filed them. No stated cut-off is given here; in the data, active means growth inhibition above about 70%; inactive means the rest. Where a SMILES comes first, the peptide text is derived from it.
Key:
[1] = NCI Yeast Anticancer Drug Screen. Data for the rad50 strain (AID 155);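 further: 0% = growth of vehicle-only cultures of the same strain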; conditions: S. cerevisiae rad50 strain growth inhibition; at 50.0 µM; hits give high values
Procedure, shortened: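 Vehicle-treated cultures provide the reference for the growth inhibition reported for compound-exposed, repair-deficient yeast.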

[2] = NCI Yeast Anticancer Drug Screen. Data for the mec2-1 strain (AID 157); conditions: S. cerevisiae mec2-1 strain, at 50.0 µM, hits give high values
Procedure, shortened: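 Strain: mec2-1 (DNA repair/cell cycle alteration). Compound exposure, then growth measured; inhibition expressed relative to vehicle.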

[3] = NCI Yeast Anticancer Drug Screen. Data for the sgs1 mgt1 strain (AID 161);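 further: 0% = growth of cultures given vehicle only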; conditions: S. cerevisiae sgs1 mgt1 strain, at 50.0 µM, hits give high values
Procedure, shortened: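 Genetically altered yeast, compound exposure, growth inhibition relative to vehicle.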

[4] = NCI Yeast Anticancer Drug Screen. Data for the cln2 rad14 strain (AID 165);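 further: 0% = growth equal to vehicle treated cultures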; conditions: S. cerevisiae cln2 rad14 strain, at 50.0 µM, hits give high values
Procedure, shortened: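 Compounds are applied to the cln2 rad14 yeast strain, and growth is then compared with that of vehicle-treated cultures to give inhibition.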

[5] = NCI Yeast Anticancer Drug Screen. Data for the bub3 strain (AID 167); conditions: S. cerevisiae bub3 mutant strain, at 50.0 µM, hits give high values
Procedure, shortened: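 Mutant yeast screening strain plus compound; vehicle-treated cultures serve as the 0% inhibition reference.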

[6] = NCI Yeast Anticancer Drug Screen. Data for the mlh1 rad18 strain (AID 175); conditions: S. cerevisiae mlh1 rad18 strain growth inhibition; at 50.0 µM; hits give high values
Procedure, shortened: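 Read-out is yeast growth inhibition, calculated against vehicle-only controls. The compound was applied to a strain engineered with DNA damage repair alterations.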

| SMILES | growth inhibition [1] | growth inhibition [2] | growth inhibition [3] | growth inhibition [4] | growth inhibition [5] | growth inhibition [6] |
| --- | --- | --- | --- | --- | --- | --- |
| C/C(CC(=O)Nc1cccc([N+](=O)[O-])c1)=N\NC(=O)C[n+]1ccccc1 | 15.5% | -16.9% | -0.65% | 19.1% | 0.5% | -3.35% |
| c1ccc(-c2c[s+]cc(-c3ccccc3)c2)cc1 | 98.7% (active) | 98.9% (active) | 99.2% (active) | 98.5% (active) | 78.2% (active) | 99.2% (active) |
| COc1ccc(C(=O)/C=C/c2ccc(OCC(=O)O)cc2)cc1 | 22.6% | 12.3% | 18.1% | 21.8% | -5.75% | 42.8% |
| CCOC(=O)Cn1c(=O)c(-c2ccccc2NC(C)=O)nc2ccccc21 | -12.3% | -3.65% | -7.9% | -6.1% | 0.4% | -14.1% |
| CCN(CC)c1ccc(N)cc1 | -4.05% | -9.9% | 26.1% | -4.4% | -3.1% | 35.1% |
| Nc1nc2c(C(=O)N3CCCC3)nnn2c2cccc(Cl)c12 | -4.45% | -11.7% | 17% | 18.3% | 9.9% | 0.05% |
| CCOC(=O)C1=NN(c2ccccc2)C(=O)/C1=C\n1ccc(=O)[nH]c1=S | -32.5% | -43.8% | -44.5% | -36.1% | -25.9% | -60.8% |
| CC(=O)Nc1ccc2c(c1)Cc1c(F)cc(F)cc1-2 | 35.9% | -9% | 19.6% | 16.1% | 21.9% | 39.8% |
| C/C(CC(N)=O)=C1\C(=O)NN(c2ccccc2)C1=O | 23.1% | 26.4% | 48.2% | 7.3% | 40% | 36.4% |
| CCC1=C(O)C(=O)C(C)(C)C1=O | -5.85% | -5.2% | -3.15% | -2.7% | 15.9% | 9.45% |
| O=c1cccccc1Cl | 14.8% | -41.6% | 20.9% | 5.6% | 40.8% | 11.6% |
| CC([O-])=C1C(=O)c2ccccc2C1=O.CC([O-])=C1C(=O)c2ccccc2C1=O.CC[O-].CC[O-].[Ti+4] | 19.4% | 27.6% | 55.4% | 29% | 37.8% | 36.5% |
| CCOC(=O)C(C(=O)OCC)C(=O)C(C)(C)C | 25.8% | 0.3% | 0.7% | 11.2% | 30.5% | 18.9% |
| CC1C=CC(C)S(=O)N1C(=O)Cc1ccccc1 (centres undefined) | -2.6% | -14.6% | -9.35% | -16.9% | -25.5% | -19.6% |
| C[N+](C)(C)c1cc[c]([Sn]([c]2ccc([N+](C)(C)C)cc2)([c]2ccc([N+](C)(C)C)cc2)[c]2ccc([N+](C)(C)C)cc2)cc1 | 16.4% | -5.75% | 20.2% | 6.65% | -0.15% | 11.3% |
| COc1ccc(/C=N/NC(=O)NCCCN(C)C)cc1 | 3.3% | -29% | -9.9% | -5% | -23.9% | -7.65% |
| COc1ccc2c(c1)-c1c3c(cc4ccnc(c14)C2=O)OCO3 | 91.7% (active) | 93% (active) | 93.4% (active) | 91.5% (active) | 92% (active) | 91.8% (active) |
| CC(=O)N1Cc2c(cc(C)[nH]c2=O)C1=O | 9% | 10.5% | 6.45% | 10.7% | 1.05% | 7.65% |
| O=[N+]([O-])c1nccn1COCCI | 7.25% | 15.4% | -0.2% | 3.3% | 7.75% | 52.3% |
| NC(Cc1ccccc1)C(=O)NCC(=O)NC(Cc1ccccc1)C(=O)NCC(=O)O (centres undefined) (H-FGFG-OH; configuration not given here) | -4.35% | -4.15% | -7.95% | -36.4% | -4.7% | 4.2% |

| SMILES | growth inhibition [1] | growth inhibition [2] | growth inhibition [3] | growth inhibition [4] | growth inhibition [5] | growth inhibition [6] |
| --- | --- | --- | --- | --- | --- | --- |
| CN(C)CCC(O)(c1ccccc1)C(O)(CCN(C)C)c1ccccc1 (centres undefined) | -3.15% | -14.8% | -8.45% | -8.85% | -13.8% | -16.4% |
| COc1ccccc1NC=O | -1.5% | -25.1% | -3.65% | 16.8% | -7.4% | 2.55% |
| C/C(=N/N=C(N)N)c1cnn(C(=N)N)c1C | 15.3% | 13.3% | 18.2% | 19.4% | 20.9% | 28.4% |
| C=CCOCc1ccc(C(C)(C)CC(C)(C)C)cc1 | -5.25% | 13.5% | 8.6% | -75.5% | 16.1% | 15.7% |
| NS(=O)(=O)c1ccc(NC(NC(=O)C(C(F)(F)F)C(F)(F)F)(C(F)(F)F)C(F)(F)F)cc1 | 16.6% | 15.1% | -6.2% | -8.25% | 5.15% | -0.8% |
| CC(C)(C)OC(=O)N1CCCC1C(=O)NCCNc1ccc(NCCNC(=O)C2CCCN2C(=O)OC(C)(C)C)c2c1C(=O)c1ccccc1C2=O (centres undefined) | 13.8% | 13.4% | 21.4% | 52.4% | 2.35% | -25% |
| CCOC(=O)c1c(-c2ccc([N+](=O)[O-])cc2)c(C#N)n(-c2ccccc2)c1C | -1.25% | 36% | 28.4% | -7.95% | 45.1% | 6.1% |
| Nc1cccc2c(S(=O)(=O)O)cccc12 | -2.9% | -3.15% | -11.9% | -66.7% | 0.3% | 0.75% |
| CC(=O)OCc1ccc(C)cc1 | -9.05% | 6.6% | -12.7% | -32.8% | -14.9% | 0.3% |
| O=C1CSCc2sccc21 | 37% | 26.1% | 6.55% | -14.4% | 17.3% | 2.95% |
| CCOC(=O)C(CCC(C)=O)C(=O)OCC | -1.25% | 12.8% | -6.15% | 24.6% | 5.65% | -19.1% |
| COc1ccc(-c2nc(SCc3ccc(Cl)cc3)[nH]c(=O)c2CCO)cc1 | 32.3% | -7.75% | -4.45% | 3.15% | -3.45% | 10.4% |
| Cc1cccnc1NCc1ccccn1 | 3.1% | -0.9% | 15.1% | 4.35% | 1.75% | 3.35% |
| CCOc1ccccc1NC(C)=O | -6.5% | 6.1% | 2.2% | -13.4% | -14.6% | -0.75% |
| COC(=O)c1cc([O-])c2sc(C)c(C)[n+]2n1 | 4.25% | 19.6% | 25.7% | 35.6% | -4.05% | 2.55% |
| CNC(=O)c1ccc[n+](CC(=O)NCc2ccccc2)c1 | -1.8% | -11.3% | -15.8% | -2.25% | -1.5% | -15.6% |
| Cc1ccc([Si](C)(C)c2ccccc2)cc1 | -2.4% | 13.6% | -2.65% | 7.7% | 9.7% | 4.9% |
| Brc1ccccc1-c1nnc(-c2cccc3ccccc23)o1 | -20.9% | -59.9% | -15.3% | -10.8% | -26.6% | -23.2% |
| ClC(Cl)=C(Cl)C(Cl)(Cl)Cl | -23.8% | 20.9% | 0.95% | -16.5% | -5.65% | 5.4% |

Source: PubChem BioAssay (NCI)
